Measured values taken from PubChem BioAssay (NCI).
About 83,000 compounds went through this panel and 20% of them were active in at least one assay; those are over-represented in the sample as a whole.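 Testing used 96-well plates and a 48-hour single-concentration exposure. Example: -40 means 40% of the starting cells died.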 Activity calls are given as the source filed them. Rule for the calls: active = growth percent below 10; inactive = the rest.

Experiments:
Experiment in all cases: NCI-60 one-dose screen, 48 h (100 = growth as untreated, 0 = no growth, -100 = all killed)
NCI-H322M lung = details: 10 µM unless noted
HOP-92 NSCLC = details: 10 µM unless noted
NCI-H522 lung = details: 10 µM unless noted
U251 CNS = details: 10 µM unless noted
SK-MEL-5 melanoma = details: 10 µM unless noted
SK-MEL-2 melanoma = details: 10 µM unless noted
EKVX NSCLC = details: 10 µM unless noted
SN12C renal = details: 10 µM unless noted
TK-10 renal = details: 10 µM unless noted
ACHN renal = details: 10 µM unless noted
IGROV1 ovarian = details: 10 µM
HS 578T breast = details: 10 µM unless noted
T-47D breast = details: 10 µM unless noted
MDA-MB-435 melanoma = details: 10 µM unless noted
HCT-116 colon = details: 10 µM unless noted
COLO 205 colon = details: 10 µM
SNB-19 CNS = details: 10 µM unless noted
CCRF-CEM leukemia = details: 10 µM unless noted
SR leukemia = details: 10 µM

Measured: growth

CNC(=O)Oc1cccc(OC)c1
inactive: NCI-H322M lung 132% | HOP-92 NSCLC 125% | NCI-H522 lung 96.5% | U251 CNS 110% | SK-MEL-5 melanoma 109% | SK-MEL-2 melanoma 89.8% | EKVX NSCLC 95.5% | SN12C renal 93.3% | TK-10 renal 125% | ACHN renal 109% | IGROV1 ovarian 118% | HS 578T breast 109% | T-47D breast 108% | MDA-MB-435 melanoma 95.5% | HCT-116 colon 103%

O=C(CCF)c1ccc(O)cc1
inactive: NCI-H322M lung 101% | HOP-92 NSCLC 100% | NCI-H522 lung 87.6% | COLO 205 colon 105% | SNB-19 CNS 96.2% | U251 CNS 106% | SK-MEL-5 melanoma 117% | SK-MEL-2 melanoma 105% | EKVX NSCLC 99.3% | SN12C renal 100% | TK-10 renal 106% | CCRF-CEM leukemia 95% | SR leukemia 96% | IGROV1 ovarian 100% | T-47D breast 102% | MDA-MB-435 melanoma 104%

O=C(N/N=C/c1ccc(N(CCCl)CCCl)cc1)c1cc(=O)[nH]c(=O)[nH]1
inactive: NCI-H322M lung 92.9% | NCI-H522 lung 96.7% | U251 CNS 98.2% | SK-MEL-5 melanoma 98.9% | EKVX NSCLC 115% | TK-10 renal 109% | ACHN renal 94.2% | HS 578T breast 105% | MDA-MB-435 melanoma 116% | HCT-116 colon 90.7%

O=C(NCc1ccc([N+](=O)[O-])cc1)Nc1ccc(S(=O)(=O)F)cc1
inactive: NCI-H322M lung 88.3% | COLO 205 colon 107% | SK-MEL-5 melanoma 79.9% | SK-MEL-2 melanoma 105% | SN12C renal 85.8% | TK-10 renal 78.1% | ACHN renal 90.1% | CCRF-CEM leukemia 81.4% | SR leukemia 79.1% | IGROV1 ovarian 94.8% | T-47D breast 57% | MDA-MB-435 melanoma 92.8% | HCT-116 colon 82.2%

CC(=O)O[C@H]1CCC2(C)C(=CCC3C2CCC2(C)/C(=N/OC(=O)c4ccc(N(CCCl)CCCl)cc4)CCC32)C1 (stereo not given in full)
active: U251 CNS -27.2% | SR leukemia -24.9% | HCT-116 colon 9.02%
inactive: HOP-92 NSCLC 76.1% | NCI-H522 lung 27.6% | COLO 205 colon 69.7% | SNB-19 CNS 37.7% | SK-MEL-2 melanoma 99.2% | EKVX NSCLC 23.1% | TK-10 renal 79.8% | IGROV1 ovarian 11.6% | HS 578T breast 27% | T-47D breast 17.7%

O=[N+]([O-])c1ccc2cnn(CSP(=S)(c3ccccc3)c3ccccc3)c2c1
active: SR leukemia 9.77% | MDA-MB-435 melanoma -20.9%
inactive: NCI-H322M lung 92.9% | HOP-92 NSCLC 65.7% | COLO 205 colon 101% | SNB-19 CNS 88.6% | U251 CNS 74.1% | SK-MEL-5 melanoma 56% | SK-MEL-2 melanoma 98.2% | SN12C renal 69.9% | ACHN renal 74.8% | CCRF-CEM leukemia 45.9% | IGROV1 ovarian 67.5% | T-47D breast 69.5% | HCT-116 colon 42.4%

c1ccc([As]=[As]c2ccccc2)cc1 (stereo not given)
active: NCI-H322M lung -40.5% | U251 CNS -98.7% | SK-MEL-5 melanoma -70.5% | SN12C renal -20.9% | SR leukemia -47.5% | IGROV1 ovarian -84.1% | HCT-116 colon -99.4%
inactive: SNB-19 CNS 20.5% | HS 578T breast 37.8%

NC(Cc1ccc2c(c1)OCO2)c1ccc2c(c1)OCO2 (stereo not given)
inactive: HOP-92 NSCLC 63.1% | NCI-H522 lung 97.2% | COLO 205 colon 99.9% | SNB-19 CNS 93.6% | U251 CNS 107% | SK-MEL-5 melanoma 103% | SK-MEL-2 melanoma 107% | EKVX NSCLC 126% | SN12C renal 94% | TK-10 renal 105% | ACHN renal 108% | CCRF-CEM leukemia 98.2% | SR leukemia 83.9% | HS 578T breast 103% | HCT-116 colon 95.5%

C[CH2][Pb]([CH2]C)([CH2]C)[O]C(=O)COc1ccccc1
inactive: ACHN renal 11.5% | T-47D breast 17.2%
active: NCI-H322M lung 0.448% | COLO 205 colon 1.67% | U251 CNS -1.93% | SK-MEL-5 melanoma -21.4% | SK-MEL-2 melanoma -0.355% | SN12C renal 8.52% | IGROV1 ovarian 2.01% | HS 578T breast 4.72% | MDA-MB-435 melanoma -31.9% | HCT-116 colon 4.13%

COc1cc(C2CC(=O)Nc3nc(N)[se]c32)cc(OC)c1OC (stereo not given)
inactive: HOP-92 NSCLC 138% | NCI-H522 lung 107% | COLO 205 colon 107% | SNB-19 CNS 52.1% | U251 CNS 29.8% | SK-MEL-5 melanoma 99% | SK-MEL-2 melanoma 89.2% | EKVX NSCLC 90% | ACHN renal 103% | CCRF-CEM leukemia 96% | SR leukemia 65.8% | IGROV1 ovarian 62% | HS 578T breast 81.9% | T-47D breast 74.5%

CSc1ccccc1NP1(=O)OCC(C)([N+](=O)[O-])CO1 (stereo not given)
inactive: NCI-H322M lung 126% | HOP-92 NSCLC 89.4% | NCI-H522 lung 103% | COLO 205 colon 116% | SNB-19 CNS 97.1% | U251 CNS 95.8% | SK-MEL-5 melanoma 98.2% | SK-MEL-2 melanoma 112% | EKVX NSCLC 97.8% | SN12C renal 98% | TK-10 renal 110% | ACHN renal 97.5% | CCRF-CEM leukemia 80.8% | SR leukemia 91.3% | HS 578T breast 103% | T-47D breast 96% | MDA-MB-435 melanoma 107% | HCT-116 colon 98%
